Measurements: PubChem BioAssay AID1259417 (TB Discovery Research, Infectious Disease Research Institute, 2018)
The campaign covered roughly 1,100 compounds. About 760 (69%) were called active. How the calls were made is not given here. So high a share suggests a set chosen from earlier hits. Some of the results follow.

Test: M. tuberculosis growth inhibition, HTS (AID 1259417);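 further: bacteria grown with compound for 5 days at 37 °C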
Conditions: stronger effect = higher value, concentration not given here
[1] = M. tuberculosis DsRed fluorescence growth inhibition
[2] = M. tuberculosis growth inhibition

Q: With `c1ccc2sc(NC3=NCN(Cc4ccc5c(c4)OCO5)CN3)nc2c1` as the compound, how does the inhibition [1] read?
A: 17.9% (active)

Q: And the inhibition [2]?
A: 69.1%

Q: Which results are given for `O=C(Nc1nnc(-c2ccccc2)o1)c1ccco1`?
A: inhibition [1]: 20.9% (active); inhibition [2]: 32.7%

Q: Which results are given for `COc1ccc(Nc2nc(-c3ccccn3)cs2)c(OC)c1`?
A: inhibition [1]: 92.1% (active); inhibition [2]: 83.9%

Q: Which inhibition [1] does the source give for `C=CCNc1nnc(Sc2ncccc2[N+](=O)[O-])s1` here?
A: 97.9% (active)

Q: What about the inhibition [2] of the same compound?
A: 98.2%

Q: With `O=C(CSc1nnc(SCc2cccc3ccccc23)s1)Nc1ccccc1F` as the compound, how does the inhibition [1] read?
A: 3.26% (active)

Q: What about the inhibition [2] of the same compound?
A: 43.1%

Q: What does the source list for `c1ccc(CCNc2nc3ccccc3[nH]2)cc1`?
A: inhibition [1]: 21.4% (active); inhibition [2]: 32.9%

Q: With `Cc1ccc(-c2nnc(NC(=O)c3nc4ccccc4s3)o2)c(C)c1` as the compound, how does the inhibition [1] read?
A: 21.8% (active)

Q: What about the inhibition [2] of the same compound?
A: 89.7%

Q: What does the source list for `Cc1cc(OCCCCn2ccnc2)cc(C(C)C)c1`?
A: inhibition [1]: 100% (active); inhibition [2]: 100%

Q: Which inhibition [1] does the source give for `O=C(Nc1ccccc1-c1ccccc1)C(Cl)(Cl)Cl` here?
A: 100% (active)

Q: What about the inhibition [2] of the same compound?
A: 99.6%

Q: For `O=C(Nc1nnc(C2CCCCC2)s1)c1sc2ccccc2c1Cl`, which inhibition [1] is on record?
A: 0.622% (inactive)

Q: And the inhibition [2]?
A: -19.5%

Q: With `COC(=O)CSc1nnc(-c2ccc(OC)c(OC)c2)o1` as the compound, how does the inhibition [1] read?
A: 79.2% (active)

Q: And the inhibition [2]?
A: 92.4%

Q: Which inhibition [1] does the source give for `CC(C)(C)c1ccc(C(=O)Nc2nccs2)cc1Br` here?
A: 17.6% (inactive)

Q: And the inhibition [2]?
A: -5.32%

Q: With `CCOC(=O)c1cnc2ccc(OC)cc2c1Nc1ccc2c(c1)OCCO2` as the compound, how does the inhibition [1] read?
A: 36.6% (active)

Q: And the inhibition [2]?
A: 24%

Q: Which results are given for `COC(=O)CSc1nnc(NC(=O)c2ccc(Cl)cc2)s1`?
A: inhibition [1]: 88.6% (active); inhibition [2]: 86.6%

Q: For `Cc1ccc(C(=O)Nc2nc(-c3ccccc3)c(-c3ccccc3)o2)cc1`, which inhibition [1] is on record?
A: 80.4% (active)

Q: What about the inhibition [2] of the same compound?
A: 65.6%

Q: Which results are given for `COc1ccc(OC(C)C(=O)Nc2ccc(I)cc2)cc1` (configuration not stated)?
A: inhibition [1]: 76% (active); inhibition [2]: 79.3%

Q: For `COC(=O)c1c2c(n3ccc(C)cc13)C(=O)c1ccccc1C2=O`, which inhibition [1] is on record?
A: 99.2% (active)

Q: What about the inhibition [2] of the same compound?
A: 98.8%

Q: Which results are given for `CCOC(=O)c1cc(-c2csc(-c3ccc(C(F)(F)F)cc3)n2)on1`?
A: inhibition [1]: 63.4% (active); inhibition [2]: 83.4%

Q: Which inhibition [1] does the source give for `O=C(NCc1ccco1)c1cnn2c1NC(c1ccc(Br)cc1)CC2C(F)(F)F` (configuration not stated) here?
A: 38.9% (active)

Q: What about the inhibition [2] of the same compound?
A: 15.1%

Q: What does the source list for `C=CCOC(=O)COc1ccc2cc(-c3ccc(Cl)cc3)c(=O)oc2c1`?
A: inhibition [1]: 98.9% (active); inhibition [2]: 99.5%

Q: Which results are given for `CCc1c(C)c2ccc(OCC(=O)OC)c(C)c2oc1=O`?
A: inhibition [1]: 49.4% (active); inhibition [2]: 89.1%

Q: With `CCN(CC)S(=O)(=O)c1ccc(Cl)c(C(=O)Oc2cccc3cccnc23)c1` as the compound, how does the inhibition [1] read?
A: 100% (active)

Q: What about the inhibition [2] of the same compound?
A: 99.3%

Q: For `Cc1ccc(C)c(-c2nnc(NC(=O)C(C)C)o2)c1`, which inhibition [1] is on record?
A: 67% (active)

Q: And the inhibition [2]?
A: 78.6%

Q: With `CCc1cccc2sc(N(CCCn3ccnc3)C(=O)C=Cc3cccs3)nc12` as the compound, how does the inhibition [1] read?
A: 97.8% (active)

Q: What about the inhibition [2] of the same compound?
A: 99.1%

Q: With `CC(Sc1nnc(N)s1)C(=O)Nc1nc2c(s1)CCCC2` (configuration not stated) as the compound, how does the inhibition [1] read?
A: 18.7% (inactive)

Q: And the inhibition [2]?
A: 26%

Q: Which inhibition [1] does the source give for `O=C(Oc1cccc2cccnc12)c1cc2ccccc2oc1=O` here?
A: 99.2% (active)

Q: What about the inhibition [2] of the same compound?
A: 100%

Q: Which inhibition [1] does the source give for `CSc1nsc(SCC(=O)N2CCN(c3ccccc3)CC2)n1` here?
A: 98.3% (active)

Q: What about the inhibition [2] of the same compound?
A: 98.7%

Q: Which inhibition [1] does the source give for `O=C(OCn1nnc2ccccc2c1=O)c1cccs1` here?
A: 42.4% (active)

Q: What about the inhibition [2] of the same compound?
A: 57.1%

Q: What does the source list for `Cc1cccc(N2CCN(C3=NC(=O)C(=C4CCCCC4)S3)CC2)c1`?
A: inhibition [1]: 84.8% (active); inhibition [2]: 77.9%

Q: Which inhibition [1] does the source give for `N=c1c2c(-c3ccccc3)c(-c3ccccc3)n(Cc3ccco3)c2ncn1Cc1ccco1` here?
A: 71% (active)

Q: And the inhibition [2]?
A: 61.5%

Q: With `Brc1ccc2ncnc(Nc3ccc(N4CCCC4)cc3)c2c1` as the compound, how does the inhibition [1] read?
A: 100% (active)

Q: What about the inhibition [2] of the same compound?
A: 99.7%

Q: What does the source list for `COc1cccc(Nc2nc(-c3ccccn3)cs2)c1`?
A: inhibition [1]: 93.6% (active); inhibition [2]: 93.4%

Q: Which inhibition [1] does the source give for `N#Cc1cc2c(ccc3ccccc32)oc1=O` here?
A: 17.3% (active)

Q: And the inhibition [2]?
A: 55.9%

Q: Which inhibition [1] does the source give for `O=C(C=Cc1cccs1)N(CCCn1ccnc1)c1nc2ccccc2s1` here?
A: 98.3% (active)

Q: And the inhibition [2]?
A: 99.1%

Q: For `O=C(Oc1ccccc1)c1ccc(S(=O)(=O)N2CCCCC2)cc1`, which inhibition [1] is on record?
A: 12% (active)

Q: And the inhibition [2]?
A: 46.3%

Q: With `CSc1ncc(C(=O)Nc2cccc(C(F)(F)F)c2)cn1` as the compound, how does the inhibition [1] read?
A: 12.9% (inactive)

Q: What about the inhibition [2] of the same compound?
A: 15.6%

Q: For `COC(=O)COc1ccc2cc(-c3ccc(OC)c(OC)c3)c(=O)oc2c1`, which inhibition [1] is on record?
A: 26.7% (active)

Q: What about the inhibition [2] of the same compound?
A: 45%

Q: Which results are given for `CCOC(=O)c1sc(NC(=O)c2c(F)c(F)c(F)c(F)c2F)c(C(=O)OCC)c1C`?
A: inhibition [1]: 93.8% (active); inhibition [2]: 88.9%

Q: Which results are given for `O=C(Nc1nnc(-c2ccc3c(c2)CCCC3)o1)c1ccc(Cl)cc1Cl`?
A: inhibition [1]: -1.63% (inactive); inhibition [2]: -9.7%

Q: For `O=C(Nc1nc(SCc2ccc(F)cc2)ns1)c1cc(F)c(F)cc1Cl`, which inhibition [1] is on record?
A: 7.63% (inactive)

Q: And the inhibition [2]?
A: 5.06%

Q: With `O=C(OCn1nnc2ccccc2c1=O)c1ccco1` as the compound, how does the inhibition [1] read?
A: 20.6% (active)

Q: And the inhibition [2]?
A: 47%

Q: With `CCCCC(=O)Nc1nnc(-c2ccc(Br)cc2)o1` as the compound, how does the inhibition [1] read?
A: 5.72% (inactive)

Q: What about the inhibition [2] of the same compound?
A: 15.5%

Q: With `COC(=O)c1c(-c2ccc(Cl)cc2)csc1NC(=O)c1c(F)c(F)c(F)c(F)c1F` as the compound, how does the inhibition [1] read?
A: 91.1% (active)

Q: And the inhibition [2]?
A: 87.2%

Q: For `O=c1c2ccccc2[nH]c(=S)n1CCCN1CCN(c2cccc(Cl)c2)CC1`, which inhibition [1] is on record?
A: 14.1% (inactive)

Q: And the inhibition [2]?
A: -11.2%

Q: Which inhibition [1] does the source give for `COC(=O)COc1ccc2c(=O)c(-c3ccccc3Cl)coc2c1` here?
A: 74% (active)

Q: What about the inhibition [2] of the same compound?
A: 94.8%

Q: Which results are given for `O=C(Oc1cccc2cccnc12)c1ccccc1F`?
A: inhibition [1]: 101% (active); inhibition [2]: 101%

Q: What does the source list for `CN(c1ccccc1)c1nc(N2CCCC2)nc(-n2ccnc2)n1`?
A: inhibition [1]: 57.3% (active); inhibition [2]: 34.7%

Q: With `CCOc1ccc(OCC(=O)Nc2cc(C)cc(C)c2)cc1` as the compound, how does the inhibition [1] read?
A: 2.08% (active)

Q: What about the inhibition [2] of the same compound?
A: 38.4%

Q: Which inhibition [1] does the source give for `O=C(Nc1nnc(-c2ccc(Cl)cc2)o1)C1CCCCC1` here?
A: 0.632% (inactive)

Q: And the inhibition [2]?
A: 5.51%

Q: With `Cc1c(Cc2ccc(Cl)cc2)c(NCCCN(C)C)n2c(nc3ccccc32)c1C#N` as the compound, how does the inhibition [1] read?
A: 14.4% (inactive)

Q: What about the inhibition [2] of the same compound?
A: -9.38%

Q: With `O=C(Nc1nnc(-c2ccc3c(c2)CCCC3)o1)c1ccco1` as the compound, how does the inhibition [1] read?
A: 9.46% (inactive)

Q: What about the inhibition [2] of the same compound?
A: 22.5%

Q: With `O=C(Nc1nnc(-c2ccco2)o1)c1cccs1` as the compound, how does the inhibition [1] read?
A: 17.8% (active)

Q: And the inhibition [2]?
A: 40.1%

Q: With `COc1cc(CNC23CC4CC(CC(C4)C2)C3)ccc1OCc1ccccc1` as the compound, how does the inhibition [1] read?
A: 99.4% (active)

Q: What about the inhibition [2] of the same compound?
A: 96.2%

Q: Which inhibition [1] does the source give for `COC(=O)COc1ccc(NC(=O)c2ccc3c(c2)C(=O)N(C(C)(C)C)C3=O)cc1` here?
A: 69.9% (active)

Q: And the inhibition [2]?
A: 88.2%

Q: For `COC(=O)CSc1nc2c(c(-c3ccc(C)o3)c1C#N)CCCC2`, which inhibition [1] is on record?
A: 4.49% (inactive)

Q: What about the inhibition [2] of the same compound?
A: -17%

Q: Which results are given for `COc1ccccc1-c1c(C)oc2cc(OCC(=O)OCc3ccccc3)ccc2c1=O`?
A: inhibition [1]: 28.7% (active); inhibition [2]: 62.9%
